Common to all, as to experiment: NCI-60 one-dose screen, 48 h (100 = growth as untreated, 0 = no growth, -100 = all killed)
Conditions in all cases: 10 µM unless noted

Assay [1] deals with SK-MEL-2 melanoma.
Assay [2] concerns SN12C renal.
For assay [3], the system named is UO-31 renal.
For assay [4], the system named is TK-10 renal.
For assay [5], the system named is ACHN renal.
Assay [6] deals with CAKI-1 renal.
For assay [7], the system named is A498 renal.
Assay [8] deals with CCRF-CEM leukemia.
Assay [9] deals with MOLT-4 leukemia.
Assay [10] relates to SR leukemia.
The subject of assay [11] is RPMI-8226 leukemia.
Assay [12] deals with OVCAR-8 ovarian.
In assay [13] the test system is OVCAR-5 ovarian.
Assay [14] relates to OVCAR-4 ovarian.
The subject of assay [15] is SK-OV-3 ovarian.
For assay [16], the system named is OVCAR-3 ovarian.
The subject of assay [17] is HS 578T breast.
Assay [18] concerns NCI/ADR-RES ovarian.
Assay [19] relates to IGROV1 ovarian.

The structures appear in SMILES notation. The panel holds about 83,000 compounds, 20% with a hit somewhere; the sample as a whole holds those more often.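 Step 1: grow cells in 96-well plates. Step 2: add test compound at a single concentration. Step 3: incubate 48 h. Step 4: record percent growth.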 Values without a mark were called inactive. Activity calls are given as the source filed them. Rule for the calls: active = growth percent below 10; inactive = the rest.

Consider `CSc1nc(-c2ccc(O)cc2O)c2c(=O)[nH]c(Nc3ccc(S(=O)(=O)Nc4nc(C)cc(C)n4)cc3)nc2n1`, for which the growth in assay [1] was 81.2%; in assay [2], 107%; in assay [3] it was 112%; in assay [4], 123%; in assay [5] it was 93.3%; in assay [6], 1120%. Besides, the growth in assay [7] is 113%; in [8], 103%; in assay [9], 104%; in assay [10] it was 63.3%; in [11], 99.2%; in [12], 107%. The growth in [13] is 90%; in assay [14] it was 108%; in assay [15] it was 105%; in assay [16], 98.1%; in assay [17] it was 119%; in assay [18], 97.5%.

On to `O=C1/C(=C/c2ccccc2O)C(=S)SN1Cc1ccco1`, for which the growth is 81.4% in assay [1]; 93.8% in assay [2]; 84.4% in [3]; 98.8% in [4]; 106% in assay [5]; 119% in [6]. Further, the growth in assay [7] was 95.2%; in [8], 70.7%; in assay [9], 99%; in assay [10] it was -9.87% (active); in assay [11], 66.8%; in assay [14], 105%. In addition, the growth in [15] was 98.8%; in assay [19], 93.4%; in [16], 111%; in [17] it was 104%; in assay [18], 110%.

In the case of `COc1ccc(-c2nnc3c4[nH]cnc4ncn23)c(OC)c1`, the growth in assay [1] was 29.9%; in assay [2], 55.3%; in [3], 23.3%; in assay [4], 10.8%; in assay [5], 28.2%; in assay [6], 20.9%. The growth in assay [7] is 80.4%; in assay [8], 12.6%; in assay [9], 8.73% (active); in [10], 15.5%; in assay [11], 9.32% (active); in assay [12] it was 18.4%. The growth is 36.8% in assay [14]; 11.4% in [15]; 13.4% in [16]; 54.4% in [17]; 17.6% in assay [18].

Take `Nc1ccc2c(c1Br)Cc1ccccc1-2`: the growth in assay [1] is 94.2%; in assay [2], 86.6%; in assay [3], 54.4%; in [4] it was 123%; in assay [5] it was 95.8%; in [6], 98.6%. Moreover, the growth was 86.8% in assay [7]; 53.2% in [8]; 68.4% in assay [9]; 93.6% in assay [10]; 98.6% in assay [12]; 94.6% in [13]. The growth in assay [14] was 98.6%; in assay [15], 95.4%; in assay [19], 108%; in assay [16], 99.1%; in assay [17], 95.4%; in assay [18] it was 100%.

`COC(=O)[C@H](Cc1cn(C)cn1)NC(=O)[C@H](C)NC(=O)Nc1cc(C(F)(F)F)cc(C(F)(F)F)c1`: the growth in assay [1] is -90.1% [100 µM] (active); in assay [2] it was -82.4% [100 µM] (active); in assay [3] it was -92.7% [100 µM] (active); in [4], -96.4% [100 µM] (active); in assay [5], -90% [100 µM] (active); in assay [6], 73.1% [100 µM]. Besides, the growth in assay [7] was -88.4% [100 µM] (active); in [9], -27.4% [100 µM] (active); in assay [10], -31.1% [100 µM] (active); in assay [11], -31.7% [100 µM] (active); in assay [12] it was -68.1% [100 µM] (active); in [13], -43.8% [100 µM] (active). Also, the growth was -58.3% [100 µM] (active) in assay [14]; -97.5% [100 µM] (active) in assay [15]; -54% [100 µM] (active) in [19]; -89.4% [100 µM] (active) in [16]; -1.05% [100 µM] (active) in assay [17]; 79.3% [100 µM] in assay [18].

On to `Cc1ccc(OCC(=O)Nc2ccc(Oc3ccccc3)cc2)c([N+](=O)[O-])n1`, for which the growth was 30.9% in [1]; 68.5% in assay [2]; -38.4% (active) in assay [3]; 92.2% in [4]; 101% in assay [5]; 84.3% in assay [6]. The growth in [7] is 107%; in assay [8] it was 88%; in assay [9] it was 81.8%; in [10], 82.6%; in [11], 50.7%; in assay [12], 79%. For the same compound, the growth in assay [13] was 84.4%; in assay [14], 77.4%; in assay [15], 71.9%; in assay [16] it was 88.7%; in assay [17], 113%; in assay [18], 43.7%.

On to `NC(=O)c1cc(Cl)ccc1NC(=O)c1ccccc1-c1ccccc1`, for which the growth in assay [1] is -12.2% (active); in assay [2] it was 51.9%; in assay [3], 30.7%; in assay [4], 41.6%; in assay [5] it was 34.9%; in assay [6], 26.4%. The growth in assay [7] was 27.5%; in [8], 7.4% (active); in [9] it was 13.3%; in assay [10], 5.82% (active); in assay [11], 19%; in assay [12], 32%. For the same compound, the growth is 54.4% in [13]; 48.3% in assay [14]; 33.1% in assay [15]; 30% in assay [19]; 33.8% in assay [17]; 20.7% in assay [18].

On to `NC(=O)c1cc(Br)cc(Br)c1NS(=O)(=O)c1ccccc1`, for which the growth in assay [1] was 110%; in assay [2], 95.9%; in assay [3], 75%; in assay [4], 130%; in assay [5], 100%; in [6], 89.8%. Also, the growth in assay [7] was 96.1%; in [8], 91.8%; in assay [9], 123%; in [10], 101%; in [11], 97.2%; in assay [12], 114%. Also, the growth in assay [13] was 108%; in [14], 95.8%; in assay [15], 102%; in assay [19] it was 94.9%; in [16], 106%; in assay [17], 105%. Further, the growth in assay [18] is 103%.

The values above are taken from PubChem BioAssay (NCI).
